The panel holds about 83,000 compounds, 20% with a hit somewhere; the sample as a whole holds those more often.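 The test compound was applied at a single concentration to cells in 96-well plates for 48 hours, and percent growth was recorded.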 Activity calls are given as the source filed them.
system: TK-10 renal; test: NCI-60 one-dose screen, 48 h (100 = growth as untreated, 0 = no growth, -100 = all killed); settings: 10 µM
Method: Growth inhibition of the TK-10 human tumor cell line is measured as a screen for anti-cancer activity. Cells are grown in 96 well plates and exposed to the test compound for 48 hours. Compounds are tested at a single concentration, which is 10^-5 M for most compounds. The reported endpoint is percent growth (GI% or GIPRCNT), where numbers from 0 - 100% represent growth inhibition, and numbers from -100% - 0 represent cell death. For example, a value of 40 represents 60% growth inhibition. A value of 0 means no net growth occurred over the course of the experiment. A value of -40 indicates 40% of cells at the beginning of the experiment died by the end of the experiment. A value of -100 means all cells are dead at the end of the experiment.
NCI-60 Human Tumor Cell Lines Screen was performed using the standard one-dose NCI protocol, which is described in more detail at https://dtp.cancer.gov/discovery_development/nci-60/default.htm.
Compounds with GIPRCNT values below 10 were considered active. Activity score was based on GIPRCNT using the following formula: […]
Score is 0 for GIPRCNT values of 100 or above, 50 for GIPRCNT values of 0, and 100 for GIPRCNT values of -100.

Structure (SMILES)	growth
Cc1ccc(-c2cc(C(=O)N=Nc3c(O)[nH]c4ccccc34)c3ccccc3n2)cc1	63.4% (inactive)
COc1cc2c3c(n(CCCN4CCOCC4)c(=O)c2cc1OC)-c1nc2c(cc1C3=O)OCO2	79.5% (inactive)
COc1ccc(C(=O)/C=C/c2cc(F)cc(C(F)(F)F)c2)cc1S(N)(=O)=O	-12.4% (active)
O=C(Nc1ccccc1)Nc1nc2ccccc2s1	95.4% (inactive)
O=C(CSc1nnc(-c2ccc3nc(-c4ccccc4)[nH]c3c2)o1)Nc1ccc(Br)cc1	81.3% (inactive)
CC(=O)Nc1ccc(-c2cn(-c3cccc(C(=O)Nc4cc(CN5CCOCC5)cc(C(F)(F)F)c4)c3)nn2)cn1	-99.3% (active)
COc1ccc([C@H]2C(C(=O)c3ccc(Cl)cc3)C3(N[C@@H]2c2ccccc2)C(=O)Nc2ccc(Cl)cc23)cc1 (stereo not given in full)	9.59% (active)
Cc1noc2c(Cc3ccccc3)nn(CC(=O)N/N=C/c3ccc(Br)cc3)c(=O)c12	17.8% (inactive)
CN1CCN(c2ccc(C(=O)/C=C/c3ccc(OC(F)F)cc3)cc2)CC1	63.8% (inactive)
C=C[C@H]1[C@H](O[C@@H]2OC(CO)[C@@H](O)[C@H](O)C2OC(=O)c2c(O)cc(O)cc2-c2cccc(O)c2)OC=C2C(=O)OCC[C@H]21 (stereo not given in full)	102% (inactive)
CCN1CCN(Cc2ccc(C(=O)Nc3cccc(-c4cn(-c5ccc6oc(=O)ccc6c5)nn4)c3)cc2C(F)(F)F)CC1	-100% (active)
COc1ccc(-c2nc(S(=O)(=O)c3ccc(C)cc3)c(S(=O)(=O)CC(=O)N(C)Cc3ccccc3)o2)cc1	56% (inactive)
Cc1cc(=O)oc2cc(OCCCCOc3ccc(/C=C/C(=O)Nc4ccccc4[N+](=O)[O-])cc3)ccc12	104% (inactive)
Cc1ccc(-c2nc3ccc(C(=O)N=Nc4c(O)[nH]c5ccc([N+](=O)[O-])cc45)cc3[nH]2)cc1	107% (inactive)
Cc1ccc(/C(CSc2nnc(-c3c[nH]c4ccccc34)n2-c2ccccc2)=N/O)cc1	-65.1% (active)
O=C1NC(=NC23CC4CC(CC(C4)C2)C3)N/C1=C\c1ccc2ncoc2c1	24.2% (inactive)
O=c1[nH]c2ccccc2cc1CSc1ccc(Nc2nccc(-c3ccc4ccccc4c3)n2)cc1	78.8% (inactive)
CC(=C(c1ccc(OCCN2CCCCC2)cc1)c1ccc(OCCN2CCCCC2)cc1)c1ccccc1	70.4% (inactive)
CC[C@@]1(O)C(=O)OCc2c1cc1n(c2=O)Cc2c-1nc1cc(F)c(C)c3c1c2[C@@H](N)CC3	6.02% (active)
COc1ccc(-c2ccc(SCC(=O)Nc3ccc(C#N)cc3)nn2)cc1	108% (inactive)

Structure (SMILES)	growth
CC(C)(C)c1ccc(NCc2cn(-c3ccc(C(=O)O)cc3)nc2-c2ccc(C#N)cc2)cc1	86.3% (inactive)
CCOC(=O)C1NN(c2ccc(S(N)(=O)=O)cc2)c2nc3nc(-c4cccs4)cc(-c4cccs4)c3c(=O)n21 (stereo not given)	100% (inactive)
CNC(=O)c1cccc(N2CCc3c2ccc(NC(=O)Nc2ccc(N4CCN(C)CC4)c(C(F)(F)F)c2)c3F)c1	-94.7% (active)
O=C(Nc1ccc(OCc2ccccc2)cc1)Nc1ccc(Cl)c(C(F)(F)F)c1	21% (inactive)
O=C(c1ccc(O)cc1)C1[C@H](c2ccc(Br)cc2)[C@@H](c2ccccc2)NC12C(=O)Nc1ccccc12 (stereo not given in full)	35.9% (inactive)
NC1=NC(c2ccccc2Cl)N=C(Nc2nn[nH]n2)N1 (stereo not given)	99.6% (inactive)
O=C(CSc1nnc(-c2ccc3nc(-c4ccc(Cl)cc4)[nH]c3c2)o1)Nc1ccc(Br)cc1	86% (inactive)
CCOc1ccc2ncc(C#Cc3cncc(C(=O)Nc4ccc(CN5CCN(C)CC5)c(C(F)(F)F)c4)c3)n2n1	-66.5% (active)
Cc1noc2c(Cc3ccccc3)nn(CC(=O)N/N=C/c3ccc(Cl)cc3)c(=O)c12	4.87% (active)
COc1cc2c3c(n(CCCNCCO)c(=O)c2cc1OC)-c1nc2c(cc1C3=O)OCO2	85.5% (inactive)
C[C@H]1[C@H](C)CC[C@]2(COC(=O)CCC(=O)NCC#CCN3CCNCC3)CC[C@]3(C)C(=CC[C@@H]4[C@@]5(C)CCCNC(C)(C)[C@@H]5CC[C@]43C)[C@H]12	70.9% (inactive)
COc1ccc(-c2cc(C(=O)N=Nc3c(O)[nH]c4ccc(Br)cc34)c3ccccc3n2)cc1	97.8% (inactive)
COc1cc2c(cc1OC)/C(=C\c1sc(Nc3ccc(O)cc3)nc1O)C(C(=O)O)=N2	77.4% (inactive)
COC[C@@H](CC(C)C)N=C1N/C(=C\c2ccc3ncsc3c2)C(=O)N1C	27.4% (inactive)
CC(C)C1=C[C@@]23CC[C@@H]4[C@](C)(CCC[C@]4(C)C(=O)NCc4ccccc4)[C@H]2C[C@@H]1[C@H]1C(=O)OC(=O)[C@H]13	44.9% (inactive)
NS(=O)(=O)c1ccc(NC(=O)CSc2ccc(-c3ccccc3)nn2)c(Br)c1	118% (inactive)
Cc1cc(=O)oc2cc(OCCCCOc3ccc(/C=C/C(=O)Nc4cccc(Cl)c4)cc3)ccc12	66.2% (inactive)
Cc1ccc(C(C)C)cc1NC(=O)c1ccccc1N(C)C	90.2% (inactive)
Cc1ccc(-c2cc(-c3cc4ccccc4nc3Cl)[nH]c(=S)n2)cc1	107% (inactive)
O=c1cc(-c2ccccc2)oc2cc(OCCCNCc3ccccc3)cc(O)c12	37.3% (inactive)
